Structures are written as SMILES. The whole screen tested about 320,000 compounds, of which about 1,300 (0.41%) were called active. Another 3% or so got no clear call; they are omitted. The rule behind the calls is not given here. Only a sample is shown. Measured potencies and affinities stand elsewhere.

The nature of the assay: growth inhibition of non-replicating M. tuberculosis (AID 488890).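 Note: plate controls were DMSO cells for no effect and high antibiotic wells for full effect.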 To be noted: Mycobacterium tuberculosis non-replicating, at 25 µM, stronger effect = higher value.
`CN(C)S(=O)(=O)n1ccnc1`: the inhibition (usually the drop in the measured response relative to a control, in per cent) is -7.18%.
Regarding `c1cnc2nc(-c3ccc4c(c3)OCO4)cn2c1`, the inhibition is 14.6%.
The value for `Oc1ccc(-c2nc3ncccn3c2Nc2ccc3c(c2)OCO3)cc1` was 0.55%; that for `COCCn1c(SCC(=O)NC(=O)NC2CCCC2)nc2ccccc2c1=O` was -3.24%.
In the case of `CN(C)CCCNC(=O)CC1C[C@H](C(=O)N2CCOCC2)[C@@]2(CCC3CCCC3)c3[nH]c4ccccc4c3CCN2C1=O` (some centres undefined), the inhibition was 48.7%.
In the case of `C=CCOc1ccc(Br)cc1CNC(C)(C)C`, the inhibition stood at 54.2%.
On to `CC(C)COc1ccc(Br)cc1CNC(C)(C)C`, for which the inhibition worked out at 72%.
Consider `Cn1nnc(NCc2cc(Br)ccc2OCc2cccs2)n1`, for which the inhibition was found to be 24.3%.
The value for `CC(C)(C)NCc1ccccc1OCc1cccs1` was 6.2%.
The value for `CC1CCCCN1CCn1c(=S)[nH]c2cc3c(cc2c1=O)OCO3` (centres undefined) was 9.55%; that for `Cc1c(/C=C2\NC(=O)NC2=O)c2ccccc2n1C` was 16.4%; that for `O=c1cc(O)n(Cc2ccc(F)cc2)c(=O)[nH]1` was -1.55%.
Take `CCOCCCNC(=O)C1CCC(CNS(=O)(=O)c2cccc3nsnc23)CC1` (centres undefined): the inhibition was -10.5%.
The value for `COc1ccc(C(=O)c2cc3cccc(OC)c3o2)cc1` was 70.7%; that for `COc1cccc2cc(C(=O)c3ccccc3)oc12` was 77.7%; that for `O=C(COc1ccccc1Cl)N1CCN(C(=O)c2ccco2)CC1` was 6.78%.
Regarding `CCOCCOC(=O)c1[nH]c2c(c1C)C(=O)CC(c1cccs1)C2` (centres undefined), the inhibition amounted to 5.49%.
Regarding `Cc1[nH]c2ccc(Br)cc2c(=O)c1CN1CCCCC1`, the inhibition was determined as 6.69%.
The value for `O=C(CCNC(=O)c1ccc([N+](=O)[O-])cc1)Nc1ccc(F)cc1F` was 69.1%; that for `CO/N=C/CC(=O)Nc1ccc(F)cc1F` was -1.66%; that for `O=C(O)CC(Cc1ccc(Cl)cc1)C(=O)Nc1ccc([N+](=O)[O-])cc1` (centres undefined) was 7.55%.
The value for `COC(=O)C(/C=N/OCc1ccc([N+](=O)[O-])cc1)NC(=O)c1ccccc1` (centres undefined) was 1.7%; that for `O=C(Cc1ccc([N+](=O)[O-])cc1)Nc1ccc(Cl)cc1` was 12.6%; that for `O=C(C/C=N\OCc1ccc(Cl)cc1Cl)Nc1ccccc1` was 55.5%.
For the molecule `O=C(NCCCCc1ccccc1)C1CC(c2cccc(F)c2)=NO1` (centres undefined), the inhibition came out at 9.38%.
With `Nn1c(-c2ccccc2)nc2ccccc2c1=O`, the inhibition was -12.5%.
Turning to `O=C(O)c1cnc(-c2ccccc2)nc1Sc1cccc(Cl)c1`, the inhibition is 53.3%.
Consider `CCC(CC)NC(=O)COC(=O)c1cc(SC)ccc1Cl`, for which the inhibition is 28.5%.
The value for `CCOc1ccccc1N1CCN(CC(O)COC2CCCc3ccccc32)CC1` (centres undefined) was 59.7%.
The value for `CN(C)C(=O)CSc1nnc([C@H](Cc2c[nH]c3ccccc23)NC(=O)OC(C)(C)C)o1` was -0.86%; that for `CC(CCc1ccc(O)cc1)NC1c2ccccc2-c2ccccc21` (centres undefined) was 43.3%; that for `CC(C)=N/N=C1\NC(=O)C(C)S1` (centres undefined) was 54%.
As for `O=C(CNC(=O)N1CC(=O)Nc2ccccc21)Nc1ccccc1F`, the figure is -10.2%.
On to `COc1ccc(/C=C2\SC(=N)N(c3nccs3)C2=O)cc1OC`, for which the inhibition was -5.11%.
For `N=C1S/C(=C\c2ccco2)C(=O)N1c1ccc2c(c1)OCO2`, the inhibition was determined as 0.43%.
As for `CN(C1CCCCC1)S(=O)(=O)c1cccc(C(=O)Nc2ccccn2)c1`, the figure is 25.5%.
Turning to `CCOP(=O)(Cc1cc(C(=O)CC)c(C)o1)OCC`, the inhibition was -21.9%.
As for `O=c1ccnc(Sc2ncccc2[N+](=O)[O-])[nH]1`, the figure is 37.6%; as for `CC(C)(C)c1csc(Sc2ncccc2[N+](=O)[O-])n1`, 19.4%.
Turning to `O=[N+]([O-])c1cccnc1Sc1ccc(F)cc1`, the inhibition was 18.3%.
Consider `Cc1ccc(Sc2ncccc2[N+](=O)[O-])cc1`, for which the inhibition amounted to 23.3%.
The value for `CCn1c(=O)n(-c2ccc(Cl)cc2)c(=O)c2c3c(sc21)COC(C)(C)C3` was 5.56%; that for `O=C(COC(=O)Cc1ccsc1)Nc1ccc(Cl)cc1F` was 70.1%.
As for `CC(C)(C)OC(=O)CNC(=O)c1[nH]cnc1C(=O)NC1CCNCC1`, the figure is -8.53%; as for `COc1ccc(OCCCC(=O)NCc2ccco2)cc1`, 56.7%; as for `Cc1ccc(OCCCC(=O)NCc2ccco2)cc1`, 53.7%.
For `CC1CCN(C(=O)c2cc3c(=O)n4ccccc4nc3s2)CC1`, the inhibition was -10.7%.
The value for `CCCCN(C)Cc1c(C)[nH]c2ccc(C)cc2c1=O` was 3.45%; that for `CC(CCc1ccccc1)NC(=O)c1ccc(F)cc1` (centres undefined) was 65.9%.
Regarding `CN(C)CCCN(C(=O)c1ccc(S(=O)(=O)N2CCCCC2)cc1)c1nc2cc3c(cc2s1)OCO3`, the inhibition was determined as 20.6%.
As for `CC(C)c1ccc(/C=N/NC(=O)c2c(Cl)cnn2C)cc1`, the figure is -10.4%.
The value for `CSCCOC(=O)COc1ccc(/C=N/NC(=O)c2nn(C)cc2Cl)cc1` was 75.7%.
On to `COc1cc(CN2CCN(Cc3ccc(SC)cc3)CC2)cc(OC)c1O`, for which the inhibition was -26.9%.
The value for `N/C(=N\N=C\c1cccs1)SC1CC(=O)N(c2cccc([N+](=O)[O-])c2)C1=O` (centres undefined) was -1.1%; that for `COc1ccc(N(CN2C(=O)c3ccccc3C2=O)C(=O)C(C)C)cc1` was 2.08%.
In the case of `O=C(Nc1ncc(Cc2ccccc2Cl)s1)c1ccc([N+](=O)[O-])cc1`, the inhibition is -27.1%.
In the case of `CC(C)C(=O)Nc1ncc(Cc2ccccc2Cl)s1`, the inhibition was found to be 4.24%.
The value for `Cc1ccc(C(=O)Nc2ncc(Cc3ccccc3)s2)o1` was 32.2%.
As to `Cc1ccc(C(=O)Nc2ncc(Cc3ccc(F)cc3)s2)o1`, the inhibition was 13.4%.
The value for `Cc1ccc(Cc2cnc(NC(=O)c3ccco3)s2)cc1` was 79%; that for `CC(=O)Nc1ncc(Cc2cccc(Cl)c2)s1` was 36.5%.
As for `O=C(Nc1ncc(Cc2ccccc2)s1)C1COc2ccccc2O1` (centres undefined), the figure is 64%; as for `CC(C)C(=O)Nc1ncc(Cc2ccc(Cl)cc2)s1`, 32.4%; as for `O=C(CSc1oc(-c2ccc(F)cc2)nc1S(=O)(=O)c1ccccc1)NCC1CCCO1` (centres undefined), -4.84%.
As for `CCc1cc(CNC(=O)c2ccc(OC3CCN(CCc4ccccc4)CC3)cc2)on1`, the inhibition is 4.71%.
For the molecule `CN(CC(=O)Nc1cccc(F)c1)C(=O)c1ccccc1Cc1ccccc1`, the inhibition is -4.13%.
Turning to `O=C(NCc1ccco1)c1cccc(S(=O)(=O)N2CCCCC2)c1`, the inhibition turned out to be 16.4%.
As for `CCN1CCN(C(=O)/C(=C/c2ccco2)NC(=O)c2ccccc2)CC1`, the figure is -2.48%; as for `O=C(CCC(=O)N1CCOc2ccccc21)N1CCCCC1`, -34.4%.
For the molecule `CN(C)CCCN(C(=O)c1ccc(N2C(=O)CCC2=O)cc1)c1nc2c(F)cccc2s1`, the inhibition is -7.06%.
The value for `CCN1CCCC1CNC(=O)C(=O)NC(C)c1ccccc1` (centres undefined) was 5.13%; that for `COCc1cc(=O)[nH]c(SCC(=O)c2ccccc2)n1` was -7.52%; that for `O=c1c2ccccc2sn1-c1ccc(F)cc1` was -1.44%.
As for `O=C(O)c1cccc(-n2sc3ccccc3c2=O)c1`, the figure is -0.63%; as for `CC1(C)CC(=O)C2=C(C1)OC1=C(C(=O)CC(C)(C)C1)C2c1ccccc1`, -3.44%.
`Cc1ccc(NC(=O)CN2CCCCCC2)cc1Br`: the inhibition turned out to be 5.31%.
As for `COc1ccc(NC(=O)CN(C)C2CCCCC2)cc1Cl`, the figure is 33.9%; as for `CN(CC(=O)Nc1ccc(S(N)(=O)=O)cc1)C1CCCCC1`, -0.54%.
As for `Cc1ccc(NC(=O)CN(C)C2CCCCC2)cc1Cl`, the inhibition came out at 72.6%.
As for `CCC(=O)Nc1ccc2oc(-c3cccc(C)c3)nc2c1`, the figure is -26.3%; as for `COCC(=O)Nc1ccccc1C(=O)Nc1ccc(OC)cc1`, -1.58%; as for `COc1ccc(CCN(C)C2CCCN(S(C)(=O)=O)C2)cc1OC` (centres undefined), -23.7%.
On to `O=C(CN1CCN(c2ccccc2F)CC1)c1c[nH]c2ccccc12`, for which the inhibition amounted to 4%.
In the case of `COc1ccc(-n2nc(C(=O)NCC(=O)N3CCN(c4ccc(F)cc4)CC3)c3ccccc3c2=O)c(OC)c1`, the inhibition was determined as 3.71%.
`N#Cc1ccc(C(=O)CN2CCN(c3ccccc3)CC2)cc1`: the inhibition was found to be 3.58%.
Take `COc1ccc(N2CCN(C(=O)C3CCN(C(=O)c4ccc([N+](=O)[O-])cc4)CC3)CC2)cc1`: the inhibition is 21.3%.
As for `CS(=O)(=O)N(CC(=O)N1CCN(c2ccc(F)cc2)CC1)c1cccc(Cl)c1`, the figure is -4.05%.
As for `O=C(NCc1cccnc1)c1ccc(S(=O)(=O)N2CCCCCC2)cc1`, the figure is 5.4%.
Turning to `O=C(COc1ccc(-n2ccnc2)cc1)Nc1cccc(F)c1`, the inhibition is 62.5%.
For the molecule `CCOCC(=O)Nc1ccc(Br)c(C)c1`, the inhibition was determined as 78.4%.
As for `Cc1ccc(NC(=O)COc2ccccc2C=O)cc1Cl`, the figure is 11.5%; as for `Cc1ccc(NC(=O)CCC(=O)NNC(=O)COc2ccccc2)cc1C`, -33.1%.
As for `COCC(=O)Nc1ccc(C)c(Cl)c1`, the inhibition amounted to 57.3%.
As to `CC(C)c1ccc(NC(=O)COc2ccccc2)cc1`, the inhibition amounted to 75.1%.
As for `COc1cc(NC(=O)COc2ccc(-n3ccnc3)cc2)cc(OC)c1`, the figure is 57.6%; as for `Cc1ccc(NC(=O)COc2ccccc2C(=O)Nc2ccccc2)cc1Cl`, -4.97%.
As for `CC(C)n1ncc(C(N)=O)c1N`, the figure is -11%.
As for `O=C(CO/N=C/c1c(Cl)cccc1Cl)NNC(=O)c1ccc(Cl)cc1`, the inhibition was -1.83%.
As for `CCn1ccnc1CN(C)C(=O)CCc1nnc(CCC2CCCCC2)o1`, the figure is 6.59%; as for `Cc1cccc(-n2c(-c3ccncc3)n[nH]c2=S)c1C`, 13.2%.
Consider `Nc1nc(SCCC(F)=C(F)F)n[nH]1`, for which the inhibition was 2.3%.
As for `Cc1nc2ccc(NC(=O)Cc3cccc(F)c3)cc2s1`, the inhibition amounted to 3.01%.
As for `O=C(CC(Nc1ccccc1)C(=O)O)c1ccccc1` (centres undefined), the figure is 28.9%; as for `Cc1cccc(OCC(=O)Nc2ccc3nc(C)sc3c2)c1`, 75.1%.
As to `O=C(CC(Nc1ccc(Cl)cc1)C(=O)O)c1ccccc1` (centres undefined), the inhibition was 58.9%.
The value for `CC(=O)c1ccccc1OCc1ccc(S(=O)(=O)Cc2ccccc2)cc1` was 46%; that for `O=C(NCc1ccccc1F)C1CCCN1C(=O)Nc1ccc(F)cc1` (centres undefined) was 5.39%.
For `CC1CN(C(=O)COc2ccc3ccccc3c2Br)CC(C)O1` (centres undefined), the inhibition was found to be 3.67%.
The value for `O=C(NCc1cccnc1)C(=O)N/N=C/c1ccccc1[N+](=O)[O-]` was 0.97%; that for `CC(=O)[C@@]1(O)CCC2C3CC=C4C[C@@H](O)CC[C@]4(C)C3CC[C@@]21C` (some centres undefined) was -5.65%.
Regarding `Fc1ccc(CSc2nnc(-c3ccncc3)o2)cc1`, the inhibition is 73.6%.
`COc1cccc(C(=O)CSc2nnc(-c3cccs3)o2)c1`: the inhibition stood at 65%.
As for `Clc1ccc(Cc2nnc(-c3ccccc3Br)o2)cc1`, the figure is 69.1%.
`Clc1ccc(Cc2noc(-c3cccs3)n2)cc1`: the inhibition amounted to 78.5%.
In the case of `Cc1nnc(SCc2nnc(-c3cccs3)o2)n1C`, the inhibition is -12.8%.
The value for `CCSc1nnc(-c2cccs2)o1` was 58.5%; that for `Cc1nnc(SCc2nnc(-c3cccs3)o2)s1` was 72.4%; that for `c1csc(-c2nnc(COc3ncnc4sccc34)o2)c1` was 10.4%.
As for `CCOC(=O)c1cnc(SCc2ccc(C(C)(C)C)cc2)nc1N`, the figure is 14.9%.
